Screens from PubChem.
S2 tox – cell viability loss in ATXN counter-screen | S2 cells (HEK-293 line with an ATXN2-luciferase reporter) viability, CellTiter-Fluor protease fluorescence, 24 h | Potency, µM (top dose mostly 56.7 µM), most hits filed as cytotoxic | actives 0.49% (n = 400,000); further: nearly all actives have a fitted effect of over 40% in size
RORgamma inh – ROR gamma (mouse) transcription inhibition; P51450; Potency, µM (doses to about 53.6 µM), for the others: at the highest dose activity change, negative = inhibition, usual class: inhibitors; actives 5.4% (n = 310,000); Drosophila S2 Gal4-RORgamma UAS-luciferase reporter, 20 h; further: on the % scale 0 is the no-effect control and ±100 the full control effect; nearly all actives have a fitted effect of over 60% in size
Target sequence (P51450 whole entry, looked up, the tested form may be a part): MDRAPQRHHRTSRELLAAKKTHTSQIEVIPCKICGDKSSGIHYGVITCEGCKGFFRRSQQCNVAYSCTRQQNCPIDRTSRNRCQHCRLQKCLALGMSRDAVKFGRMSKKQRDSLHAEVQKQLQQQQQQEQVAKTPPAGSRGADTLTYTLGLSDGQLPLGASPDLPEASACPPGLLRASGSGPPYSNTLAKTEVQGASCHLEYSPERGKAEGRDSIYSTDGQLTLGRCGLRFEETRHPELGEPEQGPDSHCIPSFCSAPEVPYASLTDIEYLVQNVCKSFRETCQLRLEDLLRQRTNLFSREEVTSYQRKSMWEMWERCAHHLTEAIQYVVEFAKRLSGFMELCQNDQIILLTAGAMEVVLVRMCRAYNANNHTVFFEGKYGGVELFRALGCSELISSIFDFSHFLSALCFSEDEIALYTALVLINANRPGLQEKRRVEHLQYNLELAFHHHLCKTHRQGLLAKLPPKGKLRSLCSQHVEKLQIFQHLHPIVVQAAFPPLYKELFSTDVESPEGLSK
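Drosophila Schneider cells stably carrying a metallothionein-driven Gal4 DBD–ROR gamma fusion and a UAS-Photinus luciferase reporter were exposed to compound for 1 hr, then induced with copper sulfate (700 uM final) for 20 hr at ambient temperature before luminescence reading.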
VP16 counter – counter-screen for ROR gamma inhibitors: Gal4-VP16 reporter | Potency, µM (titrated, usually from 53.6 µM), without a hit: at the top dose activity, negative = inhibition, actives largely listed as inhibitors | actives 3.5% (n = 310,000) | Drosophila S2 Gal4-VP16 UAS-luciferase, luminescence, 20 h;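 further: Gal4-VP16 expression switched on by copper sulfate through the metallothionein promoter; on the % scale 0 is the no-effect control and ±100 the full control effect; nearly all actives have a fitted effect of over 50% in size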
HepG2 viability – counter-screen for TGF-b inhibitors: cytotoxicity in HepG2 cells. HepG2 CAGA-GFP viability, ATP luminescence, 18 h. Potency, µM (highest dose often 46.1 µM), for inactives: top-dose activity change, negative = cytotoxicity, hits mostly cytotoxic. actives 0.76% (n = 410,000). AID 588856
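CellTiter-Glo luminescence gave cytotoxicity after 18 hours at 37 degrees C. The cells were HepG2 CAGA-GFP in 1% FBS DMEM, stimulated with 500 pg/mL TGF-beta after compound addition. %Activity was normalised to no-cell wells (complete cell-killing) and DMSO (no toxicity), and curves were fitted and classified.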
TGFb inhibitor – blocks TGF-b signaling | HepG2 CAGA-GFP TGF-b/SMAD3 reporter, GFP fluorescence, 18 h; TGF-beta stimulated, 500 pg/mL final | Potency, µM (highest dose often 46.1 µM), for the others: at the highest dose activity, negative = inhibition, usual class: inhibitors | actives 1.2% (n = 410,000) | AID 588855; further: on the % scale 0 is the no-effect control and ±100 the full control effect; nearly all actives have a fitted effect of over 65% in size
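Smad-responsive CAGA-GFP expression was quantified in HEPG2 cells exposed to compounds and 500 pg/mL final TGF-beta for 18 h at 37 degrees C; unstimulated wells defined full inhibition.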
ATXN2 expr inh – inhibitors of ATXN2 expression | HEK-293 ATXN2-luciferase reporter, luminescence, 24 h | AID 1745845 | actives 0.72% (n = 360,000) | Potency, µM (doses to about 57 µM), for the others: at the highest dose activity change, negative = inhibition, most hits filed as inhibitors; further: on the % scale 0 is the no-effect control and ±100 the full control effect; nearly all actives have a fitted effect of over 55% in size
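qHTS (up to 57 uM final) was run with 24 h compound exposure of reporter cells at 37 °C. Each well was multiplexed: SteadyGlo luminescence measured ATXN2-luciferase expression after a fluorogenic Gly-Phe-AFC viability readout (25 uM final).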
Numbers without * were called inactive; i = inactive; ? = inconclusive; nt = not tested or not shown; [ ] = another dose, or the depositor's remark. Only some compounds are listed: those with a hit (about 6.3% of all), similar ones and a draw of the others. The call rests on the fitted dose curve; in most records, active means well fitted curve in the direction sought with a large enough effect; inconclusive means small, poorly fitted or top-dose-only effect, or another doubt; inactive means no such curve, though single readings can be large; an effect the other way counts as inactive or inconclusive. Potency means the concentration at half of the fitted maximal effect.

SMILES	S2 tox	RORgamma inh	VP16 counter	HepG2 viability	TGFb inhibitor	ATXN2 expr inh
CCc1ccc(NC(=O)CSc2nnc3[nH]c(=O)cc(-c4ccccc4)n23)cc1	nt	nt	nt	-7.8%	-3.5%	nt
NC(=S)n1[nH]c(-c2ccc([N+](=O)[O-])cc2)c(N=Nc2cccc([N+](=O)[O-])c2)c1=O	?	0.631µM*	2.51µM*	-68.7%	?	?
Cc1cccc(-c2n[nH]c(=S)n2-c2ccccc2)c1[N+](=O)[O-]	i	12.6µM*	?	1.1%	8.8%	16.3%
Oc1cccc2ccc[n+](CC(O)Cn3c4ccccc4c4ccccc43)c12 (configuration not stated)	?	-73.3%	22.4µM*	-40.3%	?	-16.4%
FC(F)(F)c1cccc(NC(=S)NC(c2ccccc2)c2ccccc2)c1	i	7.08µM*	6.31µM*	-47.5%	?	?
CC1=CC(C)(C)N2C(=O)C3(SCC(=O)N3c3ccc(F)cc3)c3cc(C)cc1c32 (configuration not stated)	i	15.8µM*	0.1%	-38.5%	?	?
O=C(NCc1ccc(Cl)cc1)c1ccc(-c2ccccc2C(F)(F)F)o1	i	-9.1%	-13.4%	-58.5%	15.8µM*	-16.7%
CSc1ccc(CCNc2ncnc3onc(-c4ccc(Cl)cc4)c23)cc1	nt	nt	nt	-24.2%	?	nt
CNC(=O)CN(CCN(CCN(CC(=O)[O-])CC(=O)NC)CC(=O)[O-])CC(=O)[O-].O.[Gd+3]	i	nt	nt	nt	nt	6.6%
N#C/C(=C(/O)COC(=O)c1ccc2c(c1)OCCO2)c1nc2ccccc2[nH]1	?	?	16.4%	15.8µM*	-6.2%	8.9%
Cc1ccc(CNC(=O)COC(=O)c2cc(C)oc2C)cc1	i	nt	nt	-50.0%	-1.0%	-6.6%
COc1ccc(Cl)cc1C(Nc1cccnc1)c1ccc2cccnc2c1O (configuration not stated)	i	1.12µM*	2.24µM*	-9.0%	?	?
CN(C)C(=O)COc1ccccc1C(=O)OCC(=O)N(CCC#N)c1ccccc1	nt	nt	nt	-5.9%	-10.2%	nt
C/C(=N\NC(=S)Nc1cc(S(=O)(=O)N2CCOCC2)ccc1Cl)c1ccccc1F	i	1.12µM*	6.31µM*	-51.7%	?	-21.6%
O=C(N/N=C/c1c(F)cccc1Cl)C1CC1	i	1.6%	-8.3%	-7.8%	-7.1%	0.7%
C[C@H](NC(=O)c1nc[nH]c1C(=O)N[C@@H](Cc1ccccc1)C(=O)OC(C)(C)C)C(=O)OCc1ccccc1	i	7.94µM*	?	-28.7%	?	-4.8%
O=C(O)c1ccc(N/N=C/c2c(F)cccc2Cl)cc1	i	2µM*	0.708µM*	-1.9%	-3.5%	?
C=C(C)CSc1nc2sc3c(c2c(=O)n1-c1ccccc1)CCN(C)C3	i	-1.0%	6.2%	1.3%	-1.7%	nt
N#C/C(=C(/O)COC(=O)c1ccc(Cl)c(S(=O)(=O)N2CCOCC2)c1)c1nc2ccccc2[nH]1	i	3.55µM*	7.08µM*	-4.9%	-9.8%	4.1%
FC(F)(F)c1cccc(CNC(=S)Nc2ccccc2)c1	i	5.62µM*	-18.2%[10 µM]	-12.9%	?	-9.2%[11.3 µM]
O=C(NC(=S)NC(=O)c1ccccc1F)c1ccccc1F	i	?	5.62µM*	9.7%	-2.1%	10.5%
C(=C1/CCCC2=C1Nc1ncnn1C2c1ccccc1)/c1ccccc1 (configuration not stated)	nt	2.82µM*	3.98µM*	nt	nt	nt
O=C1c2cc(O)cc(O)c2OC[C@@H]1c1ccc(O)c(O)c1	nt	1.1%	-3.2%	nt	nt	nt
O=C(O)c1ccccc1/C=N/NC(=S)NCc1ccccc1	i	-14.8%	17.9%	4.2%	-3.4%	-4.4%
Cc1nc(Nc2ccccc2)c2nc(-c3ccccc3)n(CCCN3CCCCC3C)c2n1 (configuration not stated)	nt	-16.3%	-12.9%	nt	nt	nt
SMILES	S2 tox	RORgamma inh	VP16 counter	HepG2 viability	TGFb inhibitor	ATXN2 expr inh
S=C(NCCc1ccccc1)N1CCN(Cc2ccc(Cl)c(Cl)c2)CC1	i	?	-21.6%	-22.9%	-3.4%	-33.3%
Cc1ccc(O)c(/C=N/NC(=O)C2=NNC(c3ccccc3)(c3ccccc3)C2)c1	nt	1.41µM*	2.82µM*	nt	nt	nt
O=C(CC12CC3CC(CC(C3)C1)C2)NC(=S)NCc1ccccc1	i	2µM*	1.58µM*	-1.2%	10.9%	9.0%
COc1ccc(CNC(=S)NCc2ccc(Cl)cc2)cc1OC	i	?	22.4µM*	-21.7%	-4.9%	-27.3%
COC(=O)c1cccc(NC(=O)CSc2nnc(C3CC3)n2C)c1	i	-13.3%	-8.3%	-22.4%	-16.6%	-7.9%
Cn1c(CCCOc2ccc(Cl)cc2Cl)nnc1SCC(=O)Nc1cccc(F)c1	i	-29.8%	?	-37.2%	0.0%	1.0%
O=C(O)c1ccc(NC(=O)c2ccc(Br)c(S(=O)(=O)N3CCCC3)c2)cc1	i	nt	nt	-2.5%	-0.4%	12.8%
COC(=O)CSc1nnc(-c2sc3ccccc3c2Cl)o1	i	?	20µM*	-13.6%	1.2%	22.4µM*
CCCCCN=Cc1c(C)[nH]n(-c2nc3ccccc3s2)c1=O	i	10µM*	?	1.41µM*	-15.2%	12.6µM*
COCCOC(=O)C1=C(C)NC(C)=C(C(=O)OC(C)C)[C@H]1c1cccc([N+](=O)[O-])c1	?	-0.3%[16.9 µM]	2.9%[17 µM]	nt	nt	nt
COC(=O)c1cccc(NC(=O)CC2C(=O)NCCN2C(=O)Nc2cc(C)cc(C)c2)c1 (configuration not stated)	i	-1.7%	-14.8%	7.3%	-1.6%	3.4%
S=C(NCc1cccs1)Nc1cccc2ccccc12	i	3.55µM*	?	0.0%	27.5%	-9.1%
S=C(NCCc1ccccc1)N/N=C/c1cccc(Cl)c1Cl	i	22.4µM*	?	-3.7%	?	1.7%
Cc1cccc(C(=O)N2CCC(=O)N([C@H](COCc3cccc(C(F)(F)F)c3)Cc3ccccc3)CC2)c1	31.6µM*	3.0%[40.7 µM]	2.4%[40.7 µM]	nt	nt	?
COc1ccc(N2CC3=C(C2=O)C(c2ccc(Br)cc2)NC(=O)N3C)cc1 (configuration not stated)	i	nt	nt	2.5%	-1.2%	-12.0%
CCCC1CC(C(=O)Nc2ccccc2)C(=O)O1 (configuration not stated)	i	nt	nt	-3.6%	1.6%	3.0%
Cc1ccc(C)c(N2CCN(C(=O)c3cc4sccc4n3C)CC2)c1	i	15.2%	?	-7.1%	?	13.0%
CC1(C)c2ssc(=S)c2-c2ccccc2N1C(=O)CSC1=NCCS1	i	11.2µM*	0.0%	-6.1%	-23.9%	-17.3%
CCCCC(=O)O[C@]1(C(=O)CO)[C@@H](C)C[C@H]2[C@@H]3CCC4=CC(=O)C=C[C@]4(C)[C@@]3(F)[C@@H](O)C[C@@]21C	i	nt	nt	nt	nt	2.7%
C/C(=N\NC(=O)c1ccoc1C)c1ccc(Cl)s1	i	11.2µM*	10µM*	4.1%	4.6%	29.8%
